Laboratory results from ChEMBL document CHEMBL4888484, “Replenishing the malaria drug discovery pipeline: Screening and hit evaluation of the MMV Hit Generation Library 1 (HGL1) against asexual blood stage Plasmodium falciparum ,using a nano luciferase reporter read-out” (2022).
Screen size: about 4,800 compounds; about 410 (8.5%) showed an effect of 50% or more. This is one part of a sample in which strong results are shown more often than they occur.

Test system: Plasmodium falciparum
Assay: Confirmatory screen in NF54 pLDH assay, in single point, at 2uM, 72h
Assay type: functional, Erythrocyte
Conditions: timepoint 72 hour

In order of rising “% Inhibition” value:
1. O=C1OC2(c3ccccc31)C(c1ccccc1)CC(=O)N2Cc1ccccc1 (centres undefined)  -21%
2. Cc1ccc(F)cc1S(=O)(=O)N1CC[C@]2(CCN(c3cccnc3)C2)C1  -20%
3. CCC1(CC)NC(=O)N(CC(=O)Nc2cccc(CC(=O)OC)n2)C1=O  -20%
4. CC(C)(C)n1ncc2c1NC(=O)C[C@@H]2c1c(F)cccc1Cl  -19%
5. CCCS(=O)(=O)NC1CCC2(CC1)OCCO2  -18%
6. CO[C@@H](CNc1nc(C)c(S(N)(=O)=O)s1)c1ccc(F)cc1  -17%
7. Cc1[nH]c2nc3ccccc3n2c(=O)c1Cc1ccccc1Cl  -15%
8. COc1cc(NC(=O)c2ccccc2Cl)cc(S(=O)(=O)c2ccc(Cl)cc2)c1  -15%
9. CC1CC(C)CN(C(=O)c2cc(NC(=O)c3ccccc3)n(C)n2)C1 (centres undefined)  -14%
10. N#Cc1nccnc1NCCCCN1C(=O)c2ccccc2C1=O  -14%
11. COc1ccc(Cl)cc1C(=O)N(C1CCOCC1)[C@H]1CCCN(S(C)(=O)=O)C1  -12%
12. COc1cccc([C@H]2CC(=O)Nc3c2cnn3C)c1  -11%
13. O=C1[C@@H]2CCCN2C(=O)N1Cc1ccnc(OC2CCOCC2)c1  -11%
14. COc1cc(N2CCn3c(nc4cc(Cl)ccc43)C2)ccc1NC(=O)c1ccccc1OC  -10%
15. O=C(CN1CCOCC1)Nc1ccc(N2CCOCC2)c(F)c1  -8%
16. CC1(C)COC(=O)[C@H]1OCN1CCCC1=O  -7%
17. COc1ccccc1C(=O)NC1=C(C)Nc2ncnn2[C@H]1c1c[nH]c2ccccc12  -5%
18. CCc1cc(O)nc(CN2CCCC2C(O)C(F)(F)F)n1 (centres undefined)  -4%
19. COc1ccc(NC(=O)c2cc(C3CC3)nc3onc(C4CC4)c23)cc1Cl  -4%
20. O=C(COc1ccc(Cl)cc1)N1CC(n2cnnc2C2CC2)C1  -4%
21. CCOc1cc(CNC2CCCCC2)cc(Cl)c1OCc1ccc(C)cc1  -4%
22. Cc1cc(F)c(C(=O)Nc2nc(-c3cnn(C)c3)cs2)cc1F  -4%
23. N#Cc1ccc(O)c(NC(=O)c2snc(O)c2Cl)c1  -3%
24. CCC1=NN2C(=NC(C(=O)O)=C[C@H]2c2ccc(O)cc2)N1  -3%
25. O=C(NCc1cccc(C(F)(F)F)c1)c1csc(C(=O)NC2CCCC2)n1  -3%
26. O=S(=O)(c1cccc(F)c1)c1cnc2c(F)cccc2c1-c1cccc(F)c1  -3%
27. Cc1ccc(S(=O)(=O)N2CCN(S(C)(=O)=O)C2)cc1  -3%
28. Cc1c(NC(=O)c2ccc(-c3cccc(F)c3)o2)cccc1-c1nc2ncccc2o1  -2%
29. COc1ccc(NC(=O)CN2N=C(C(=O)Nc3ccc(F)cc3)CCC2=O)cc1  -1%
30. COc1ccc2c(c1)CN(Cc1ccccc1Cl)CC[C@H]1COC(=O)N21  -1%
31. Cc1ccc(S(=O)(=O)N2CCCC(=O)c3ccccc32)cc1  0%
32. O=C(c1cn[nH]c1-c1ccccc1)N1CCCCCC1  1%
33. COc1cccc(N2CCN(C(=O)c3cn4cc(-c5ccc(Cl)cc5)ccc4n3)CC2)c1  2%
34. CC(C)N1CCN(C(=O)CN2N=C(c3nc(-c4ccccc4)no3)CCC2=O)CC1  2%
35. Cc1noc(Cn2c(=O)c3ccccc3n(CC(=O)Nc3cccc(Cl)c3C)c2=O)n1  2%
36. C[C@H](C(=O)Nc1nccn2ccnc12)c1ccccc1  3%
37. CC(=O)N1CCn2c(nnc2[C@@H]2CCCN2S(=O)(=O)c2cc(F)ccc2F)C1  3%
38. CCC(CC)C(=O)Nc1cccc(Cl)c1C  4%
39. CCc1ccc(CS(=O)(=O)NC(=O)c2cn3ccnc3s2)cc1  4%
40. COc1ccc(-c2nn(-c3ccccc3)c(O)c2C(c2ccc(C(=O)O)cc2)c2c(-c3ccc(OC)cc3)nn(-c3ccccc3)c2O)cc1  4%
41. CS(=O)(=O)N1CCC(C(=O)Nc2c(C(N)=O)sc3nc(C(F)F)cc(C4CC4)c23)CC1  5%
42. CN(C)C(=O)NCC1(NC(=O)N(C)C)CCC1  5%
43. CC(C)(C)NC(=O)c1ncc(Br)cc1Br  5%
44. C[C@@]12CO[C@@H](COc3ccccc3)O[C@@H]1CC[C@]1(C)C2CC[C@@H](O)[C@H]1CC(=O)N1CCC[C@H]1CO (some centres undefined)  6%
45. COc1ccc(CN2CC(C)OC3(CCOC3)C2)cc1Cl (centres undefined)  6%
46. Cc1noc(C)c1C(=O)NC[C@H](O)Cn1ccccc1=O  6%
47. COc1ccc(-c2noc([C@H](C)NC(=O)N3CCNC(=O)C3)n2)cc1OC  6%
48. C[C@](O)(CCc1ccccc1)C(=O)NCCc1ncc[nH]1  6%
49. O=C1C2C(Cc3ccccc3)NC3(C(=O)Nc4ccccc43)C2C(=O)N1c1cccc(C(F)(F)F)c1 (centres undefined)  6%
50. CNC(=NCC(C)(C)c1ccc(OC)cc1)NC  7%
51. COc1ccc(NC(=O)[C@@H]2COCC(=O)N2Cc2ccc(C)cc2)cc1  7%
52. CCC(CC)C(=O)Nc1cccc(O)c1  7%
53. CCn1ccnc1C(=O)Nc1ccc(OC)nc1  7%
54. c1ccc(CNc2ncnc3c2cnn3-c2ccccn2)cc1  7%
55. Cc1cc(=O)[nH]c(N2CCCCCC2)n1  8%
56. CCn1cc(Cl)c(C(=O)N2N=C3/C(=C/c4ccc5c(c4)OCO5)CCCC3C2c2ccc3c(c2)OCO3)n1 (centres undefined)  8%
57. Cc1ccc(C(=O)N2CC(C)CC(C)C2)cc1NCc1ncc[nH]1 (centres undefined)  8%
58. Cc1cccc(N2C(=O)C3CC3C2=O)c1 (centres undefined)  8%
59. CC(C)c1ccc(NC(=O)CCC(=O)N2CCc3ccccc3C2)cc1  9%
60. CC(=O)N1CCCN(C(=O)c2ccccc2)CCNC(=O)[C@@H]2CCC[C@@H]21  9%
61. O=c1c2cc(F)c(F)cc2ncn1C[C@@H](O)CC1CCCC1  9%
62. CN(CCN)c1ccc(Br)cc1C#N  9%
63. COc1ccc(NC(=O)c2cc3c(C)nn(-c4ccccc4)c3s2)cn1  9%
64. C[C@H]1CN(Cc2ccccc2)CC2(CCN(C(=O)N(C)C)CC2)O1  10%
65. COc1ccc(F)c(NC(=O)N(CCO)C(C)C)c1  10%
66. COC1CCC(CC(=O)N[C@H]2CC(=O)N(c3ccccc3)C2)CC1 (some centres undefined)  10%
67. Clc1cc(CN2CC[C@@]3(CCCOC3)C2)ccc1OCCN1CCOCC1  11%
68. O=C(N[C@H](c1ccccc1)C1CC1)C(c1ccccc1)c1ccccc1  11%
69. CS(=O)(=O)Nc1ccc(OC(=O)C2C3CCCCC32)cc1 (centres undefined)  11%
70. CCc1ccc(NC(=O)c2c(C)sc3ncnc(N4CCCCC4)c23)cc1  12%
71. O=C(NC1=NN2C(=NC(c3ccc(Cl)cc3)=C[C@H]2c2ccc(F)cc2)N1)c1ccc(Cl)cc1  13%
72. Cc1nn(CCOc2ccccc2)c(=O)n1-c1ccc(C(C)C)cc1  14%
73. Cc1c(-c2nn(-c3nc(C4CC4)cc(C(F)(F)F)n3)c(-c3cnn(C)c3C)c2Cl)cnn1C  14%
74. Cc1nnc2ccc(S(=O)(=O)N(Cc3ccc(F)cc3)c3cccc(Cl)c3)cn12  14%
75. Cc1ccccc1N1C2=CCCCCN2C[C@]1(O)c1ccc(Br)cc1  14%
76. COc1ccc(NC(=O)Cn2cnc3nc(N4CCOCC4)ncc3c2=O)cc1  15%
77. O=C1CCC(Nc2ccc(Br)cn2)C(C2CC2)N1 (centres undefined)  15%
78. Clc1ccc(-c2noc(C3CNC3)n2)cc1  15%
79. Oc1ccc(-c2nnc(-c3ccc(O)cc3)nn2)cc1  22%
80. COc1cccc(-c2nn(-c3nc(-c4ccccc4)cc(C(F)(F)F)n3)c(-c3cccc(OC)c3)c2Cl)c1  35%
81. COc1ccc(C2=CN(CC(=O)c3ccc(Cl)cc3)C3=CCCCCN23)cc1  41%
82. CC(C)C(=O)Nc1ccc(-c2cc(-c3ccc(NC(=O)C(C)C)cc3)nc(-c3ccncc3)n2)cc1  42%
83. O=C(CN1C=CCC=C1c1nc(-c2ccc(Br)cc2)cs1)c1ccccc1  46%
84. Cc1ccccc1C(=O)Cc1ncc[nH]1  53%
85. c1ccc(-c2noc(-c3ccc(NC4CCCCC4)nn3)n2)cc1  60%
86. C[n+]1ccc(-c2ncc(-c3ccccc3)o2)c2ccccc21  62%
87. CCc1ccc(C2=C[C@@H](c3cccc(OC)c3)n3ncc(C(=O)Nc4ccc(C)cc4)c3N2)cc1  70%
88. COc1ccc(Cl)cc1C(=O)Nc1cc(C2CC2)nn1-c1nc(C)cc(=O)[nH]1  72%
89. COc1ccc(C(=O)CN2C=CCC=C2c2nc(-c3ccc(Cl)cc3)cs2)cc1  73%
90. CC(C)[C@@H]1CC[C@H](C)C[C@H]1OC(=O)Cn1cc(-c2ccc(Cl)cc2)[n+]2c1CCC2  75%
91. Cc1cc(=O)[nH]c(-n2nc(C3CC3)cc2NC(=O)C(C)(C)Oc2ccc(Cl)cc2)n1  82%
92. Cc1nn(-c2ccccn2)c(O)c1C(c1ccccc1)c1c(C)nn(-c2ccccn2)c1O  86%
93. COc1ccc([C@@H]2C=C(c3ccc(Cl)cc3)N=C3NC(NC(=O)c4ccccc4OC)=NN32)cc1  89%
94. COc1ccc(-c2cc(C(F)(F)F)nc(-n3nc(-c4cccc(OC)c4)c(Cl)c3-c3cccc(OC)c3)n2)cc1  92%
95. COc1ccccc1C(=O)NC1=NN2C(=NC(c3ccc(Cl)cc3)=C[C@H]2c2ccc(Cl)cc2)N1  92%
96. Cc1ccc2c(c1)c1c(n2S(=O)(=O)c2ccc(C(C)(C)C)cc2)CCCN(C)C1  94%
97. Fc1ccc(C2=C[C@@H](c3ccc(Cl)cc3)N3N=C(c4ccc(Cl)cc4)NC3=N2)cc1  97%
98. C[C@H](N)c1ccc(Nc2ncc3cc(-c4ccncc4)ccc3n2)cc1  101%
99. COc1ccc2nc(O)c(C(=O)Nc3ccc4c(c3F)CCNC4)cc2c1  101%
